Source: the supplement of paper PMC7556523

Key:
[1] = tested on: Sporothrix brasiliensis CBS 133006; experiment: growth inhibition relative to untreated control; higher = more growth inhibition (more antifungal activity), active = 80 or more; extreme values may be limits of the assay; conditions: 1 µM; 48 h
In short: (§1)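 Before testing, the reference isolates were kept in brain heart infusion broth with 2% glucose at 36°C for 7 days to give yeast-form cells. These cells, at 1 x 10^5 CFU/ml, received library compounds at a final 1 μM and were held 48 h at 35°C in 5% CO2. Growth was checked by eye under an inverted light microscope and quantified spectrophotometrically in quadruplicate, and the value is percent growth inhibition versus untreated cells.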

[2] = tested on: Sporothrix schenckii ATCC 32286; experiment: as above; conditions: 1 µM; 48 h
In short: as §1

Structure (SMILES) | growth inhibition [1] | growth inhibition [2]
CC(C)(C)n1nc(Cc2cccc3ccccc23)c2c(N)ncnc21 | 11% (inactive) | 0% (inactive)
c1ccc(Oc2ccc(-c3cc(CN4CCOCC4)[nH]n3)cc2)cc1 | 2.25% (inactive) | 5.75% (inactive)
CN1CCN(c2cc(-c3ccc(F)cc3)nc(-c3ccncc3)n2)CC1 | 7% (inactive) | 12.2% (inactive)
CC(=O)N1CCc2cc3nc(C)cc(C)c3cc21 | 4% (inactive) | 0% (inactive)
CCS(=O)(=O)N(Cc1ccco1)Cc1cc2ccc(C)cc2nc1O | 2.5% (inactive) | 2% (inactive)
O=C(NCc1ccoc1)N1CCN(Cc2ccc3c(c2)OCO3)CC1 | 7.5% (inactive) | 6.25% (inactive)
CN1CCN(c2nccc3[nH]c(-c4cccc(F)c4)cc23)CC1 | 2.5% (inactive) | 19.5% (inactive)
Cc1ccc2[nH]c(C3CCCNC3)c(-c3ccncc3)c2c1 (centres undefined) | 19% (inactive) | 7.75% (inactive)
COc1ccc(C2=NN(C3CCCCCC3)C(=O)[C@@H]3CC=CC[C@H]23)cc1OCCCCOc1ccc(-c2nnn[nH]2)cc1 | 2.5% (inactive) | 9.5% (inactive)
COc1cccc(NC(=O)c2c(NC(=O)c3cccnc3)sc3c2CCC3)c1 | 15.8% (inactive) | 13.8% (inactive)
C[C@H]1c2cccc(O)c2C(=O)C2=C(O)[C@]3(O)C(=O)C(C(N)=O)=C(O)[C@@H](N(C)C)[C@@H]3[C@@H](O)[C@@H]21 | 9.12% (inactive) | 10.5% (inactive)
COc1cc(CN2CCC3(C=Cc4ccccc43)CC2)cc2c1OCO2 | 4.25% (inactive) | 3.25% (inactive)
CC(C)n1ncc2c(C(=O)NCC(c3cccs3)N3CCOCC3)cc(-c3ccccc3)nc21 (centres undefined) | 2% (inactive) | 12.8% (inactive)
CNc1nnc(Sc2cnn(-c3ccccc3)c(=O)c2Cl)s1 | 6% (inactive) | 0% (inactive)
NCCN(C(=O)c1ccc(Cl)cc1Cl)c1ccc(OCc2ccc(Cl)cc2)cc1 | 9.75% (inactive) | 7% (inactive)
CS(=O)(=O)N1CCC(CCn2nc(Cc3cccc4ccccc34)c3c(N)ncnc32)CC1 | 5.5% (inactive) | 14% (inactive)
COc1cc(OC)cc(C(=O)NCC2Cc3cc(Cl)cc(-c4ccncc4)c3O2)c1 (centres undefined) | 17.5% (inactive) | 2% (inactive)
